# TDP1 inh: inhibitors of human tyrosyl-DNA phosphodiesterase TDP1; recombinant TDP1, AlphaScreen DNA substrate cleavage; Potency, µM (top dose mostly 130 µM), for the others: at the highest dose activity change, negative = inhibition, hits mostly inhibitors; Q9NUW8; AID 485290; actives 0.28% (n = 350,000); further: nearly all actives have a fitted effect of over 40% in size
# Target sequence (Q9NUW8 whole entry, looked up): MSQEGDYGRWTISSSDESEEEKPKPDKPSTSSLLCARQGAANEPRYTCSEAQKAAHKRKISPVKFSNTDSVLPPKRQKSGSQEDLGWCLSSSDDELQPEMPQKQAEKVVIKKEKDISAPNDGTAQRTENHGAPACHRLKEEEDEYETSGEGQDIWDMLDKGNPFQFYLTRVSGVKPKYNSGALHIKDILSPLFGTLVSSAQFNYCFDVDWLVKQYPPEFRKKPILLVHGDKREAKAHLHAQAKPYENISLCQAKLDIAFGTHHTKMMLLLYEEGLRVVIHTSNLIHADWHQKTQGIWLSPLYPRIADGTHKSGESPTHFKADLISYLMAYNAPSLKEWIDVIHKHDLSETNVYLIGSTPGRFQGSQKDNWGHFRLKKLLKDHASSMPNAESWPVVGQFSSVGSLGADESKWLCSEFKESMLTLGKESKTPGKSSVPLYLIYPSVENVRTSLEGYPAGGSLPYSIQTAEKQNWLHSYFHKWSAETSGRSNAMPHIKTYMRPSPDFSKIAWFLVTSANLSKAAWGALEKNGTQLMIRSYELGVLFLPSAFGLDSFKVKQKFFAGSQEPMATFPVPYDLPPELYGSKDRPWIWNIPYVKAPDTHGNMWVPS
#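 Signal: AlphaScreen proximity between streptavidin donor and anti-FITC acceptor beads on intact substrate. Reaction: Tdp1 1 nM, substrate 15 nM final, 5 min RT after 15 min compound preincubation.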
# DT40 TDP1 no CPT: qHTS for Inhibitors of human tyrosyl-DNA phosphodiesterase 1 (TDP1): qHTS in cells in absence of CPT | AID 686978, 2013 | Potency, µM (top dose mostly 46.2 µM), inactives show top-dose activity change, negative = growth inhibition, hits mostly inhibitors | DT40 Tdp1-/- hTDP1 cells, no CPT, ATP luminescence, 48 h | actives 15% (n = 420,000); further: nearly all actives have a fitted effect of over 55% in size
#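 A cellular qHTS used chicken DT40 cells lacking endogenous Tdp1 but carrying stably transfected human TDP1. Compounds were applied without camptothecin, and cell growth kinetics were judged by ATP-dependent luminescence after ≥48 hr.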
# RORgamma inh: ROR gamma (mouse) transcription inhibition | Drosophila S2 Gal4-RORgamma UAS-luciferase reporter, 20 h | Potency, µM (titrated, usually from 53.6 µM), inactives show top-dose activity change, negative = inhibition, most hits filed as inhibitors | actives 5.4% (n = 310,000) | AID 2551; further: nearly all actives have a fitted effect of over 60% in size
#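 Using a luciferase readout, inhibitors were identified by reduced reporter activity in Drosophila cells coexpressing a copper-inducible Gal4–ROR gamma fusion and UAS-driven Photinus luciferase, incubated 20 hr after 700 uM copper sulfate.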
# TDP1 cell CPT: growth inhibition of DT40 Tdp1-/-;hTDP1 cells with camptothecin (screen for TDP1 inhibitors) | AID 686979 | actives 12% (n = 420,000) | chicken DT40 Tdp1-/-;hTDP1 cells + 20 nM CPT, ATP luminescence, 48 h | Potency, µM (series often up to 46.2 µM), for inactives: at the top dose activity change, negative = growth inhibition, usual class: inhibitors; further: nearly all actives have a fitted effect of over 55% in size
#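 Cell growth measured by CellTiter-Glo luminescence after a minimum 48 h, 37 C compound exposure with 20 nM CPT in Tdp1-knockout DT40 cells stably expressing hTDP1, seeded 400/well; qHTS titration format.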
# Gal4-VP16 FLuc: Gal4-VP16 reporter inhibition counter-screen. Potency, µM (highest dose often 53.6 µM), for inactives: at the highest dose activity, negative = inhibition, usual class: inhibitors. Drosophila S2 Gal4-VP16 UAS-luciferase, luminescence, 20 h. actives 3.5% (n = 310,000);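 further: Gal4-VP16 expression switched on by copper sulfate through the metallothionein promoter; nearly all actives have a fitted effect of over 50% in size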
# * hit, by the source's call; ? = inconclusive; nt = no result shown; [ ] = dose if it differs, or a comment. Hits are enriched below; roughly 19% of the tested compounds scored in any of these assays. The call rests on the fitted dose curve; in most records, active means well fitted curve in the direction sought with a large enough effect; inconclusive means small, poorly fitted or top-dose-only effect, or another doubt; inactive means no such curve, though single readings can be large; an effect the other way counts as inactive or inconclusive. On the % scale 0 is the no-effect control and ±100 the full control effect; potency means the concentration at half of the fitted maximal effect.
SMILES,TDP1 inh,DT40 TDP1 no CPT,RORgamma inh,TDP1 cell CPT,Gal4-VP16 FLuc
COc1cc(CNCc2cccc(OC)c2OC)cc(OC)c1,nt,?,2%,?,3%
CCOC(=O)N1CCN(C(=O)c2cccn3c(=O)c4cc(Cl)ccc4nc23)CC1,4%,-9%,4%,11%,-5%
Cc1ccc(COC(=O)c2cccc(S(=O)(=O)N3CCCCCC3)c2)cc1,-8%,-9%,nt,-8%,nt
CCN(CC)c1ccc2c(C)c(Cl)c(=O)oc2c1,nt,?,11%,-2%,3%
O=C(COc1ccc(Cl)cc1Cl)NCCCCc1ccccc1,-15%,-13%,-5%,-16%,0%
CS(=O)(=O)N(Cc1ccc(C(=O)N2CCc3ccccc3C2)cc1)c1ccccc1,-1%,?,33%,?,?
Cc1ccc(C)c(/C=N/NC(=S)NCCc2ccccc2)c1,7%,?,7.1µM*,?,7.9µM*
CC(=O)Nc1cc(-c2cccc(C)c2)cn2c(-c3ccc(S(C)(=O)=O)cc3)cnc12,nt,12µM*,nt,15µM*,nt
S=C(NCCc1ccccc1)N1CCN(Cc2ccc(Cl)c(Cl)c2)CC1,3%,?,?,18µM*,-22%
CCNc1nc(NCC)nc(N/N=C/c2ccc(N(C)C)cc2)n1,5%,?,7.9µM*,?,?
COc1cccc(/C=N/NC(=O)Cn2nc(C)c([N+](=O)[O-])c2C)c1O,3%,5.8µM*,0.35µM*,5.8µM*,0.79µM*
O=C(NC1CCCCCC1)C1CCCN(S(=O)(=O)c2cnc[nH]2)C1 (stereo not drawn),-3%,-6%,-18%,-13%,1%
Cc1c(NC(=O)COC(=O)C2(c3ccc(F)cc3)CCCC2)c(=O)n(-c2ccccc2)n1C,5%,?,6%,-24%,2%
COc1ccc(CC(NC(C)=O)C(=O)NC2CCN(S(=O)(=O)c3ccccc3)CC2)c(OC)c1 (stereo not drawn),20%,-25%,-5%,12%,3%
COc1cc(/C=N/NC(=O)c2ccccn2)ccc1OC(=O)c1ccccc1Br,4%[56.1 µM],?,?,?,?
Cc1ccc([C@H]2N[C@]3(CCCN(Cc4ccc(C(F)(F)F)cc4)C3=O)[C@H]3C(=O)N(C)C(=O)[C@@H]23)cc1,nt,13µM*,nt,21µM*,nt
CN(Cc1ccccc1)C(c1cc2ccccc2o1)c1nnnn1C(C)(C)C (stereo not drawn),nt,18µM*,nt,?,nt
O=C(CC(=O)Nc1ccc(Br)cc1)Nc1ccc(Br)cc1,nt,10%,3%,13%,-3%
COc1ccc2c(c1OC)C(=O)N1c3ccccc3C(=O)N(c3ccccc3)C21 (stereo not drawn),9%,9.2µM*,-25%,12µM*,0%
O=C(Nc1ccc(N2CCOCC2)c(Cl)c1)C1CCCCC1,-7%,16µM*,1%,21µM*,0%
O=C(NCCN1CCC(n2c(=O)[nH]c3ccccc32)CC1)c1cccc(F)c1,nt,-23%,nt,-29%,nt
O=C(c1ccc2oc(CCCc3ccccc3)nc2c1)N1CCCC1,4%,?,-5%,16µM*,5%
FC(F)(F)c1ccccc1-c1cncnc1-n1ccnc1,nt,13%,0%,3%,-19%
CCN1C(=O)C(=O)c2cc(C)ccc21,0%,5.8µM*,nt,4.6µM*,nt
Cc1nc2ccccn2c1C(=O)N/N=C/c1ccccc1,nt,8%,1%,16%,-4%
SMILES,TDP1 inh,DT40 TDP1 no CPT,RORgamma inh,TDP1 cell CPT,Gal4-VP16 FLuc
Cc1nc2cnc(N(C)C)nc2n(Cc2cccs2)c1=O,nt,-29%,0%,-14%,-2%
COc1ccc(S(=O)(=O)NCCc2csc(-c3ccc(F)cc3)n2)cc1,-3%,15µM*,nt,12µM*,nt
O=C(NCc1cccnc1)C1CCN(S(=O)(=O)c2cccnc2)CC1,6%,-20%,8%,-10%,1%
CCN1CCN(Cc2ccc(NC(=O)c3ccc(C)c(NC(=O)C4=NN(c5ccccc5)C(=O)C4)c3)cc2C(F)(F)F)CC1,6%,?,1%,?,0%
CCN(CC)S(=O)(=O)c1ccc(S(=O)(=O)N2CCN(CCC#N)CC2)cc1,1%,-18%,-13%,4%,-2%
COc1ccc2c(c1)c(=O)c(C(=O)c1ccc(C)cc1)cn2CC(=O)Nc1ccc(F)cc1,5%,16µM*,15%,?,4%
O=C(OCc1ccc(C(=O)c2ccccc2)cc1)c1cccc(-c2nnc(-c3ccccc3)o2)c1,-2%,?,2%,16µM*,-25%
CCOC(=O)C1CCCN(C(=O)CSc2nc(C)cc(C)n2)C1 (stereo not drawn),-3%,-12%,-23%,1%,4%
O=C1C=C(Nc2ccccc2)C(=O)c2ccccc21,8%,?,?,13µM*,?
CC(C)c1ccc(/C=C(\C#N)c2nc(-c3ccc(O)cc3)cs2)cc1,-1%[12.3 µM],2.6µM*,nt,3.3µM*,nt
Cn1c(=O)n(-c2ccc(C(C)(C)C#N)cc2)c2c3cc(-c4cnc5ccccc5c4)ccc3ncc21,nt,0.05µM*,nt,0.25µM*,nt
O=C(COC(=O)C12CC3CC(CC(C3)C1)C2)Nc1ccc([N+](=O)[O-])cc1Br,8%,?,25%,?,18%
COc1ccc2ccccc2c1/C=N/NC(=O)c1cccc(Br)c1,-11%,?,-35%,?,3%
O=C(CSc1nccc(=O)[nH]1)Nc1ccc2ccccc2c1,1%,2%,nt,3%,nt
O=S(=O)(NC1CC(NS(=O)(=O)OCC(Cl)(Cl)Cl)C2CCCCC12)OCC(Cl)(Cl)Cl (stereo not drawn),nt,15µM*,?,15µM*,?
CC(=O)N1CCN(CC(=O)c2ccc(Br)cc2)CC1,2%,-21%,-1%,-21%,?
CN(C)C(CNC(=O)c1cc(S(=O)(=O)N2CCOCC2)ccc1Cl)c1cccs1 (stereo not drawn),nt,21µM*,nt,?,nt
COc1ccccc1/C=N/NC(=O)c1nnn(-c2nonc2N)c1-c1cccs1,-2%,-15%,0%,23µM*,-8%
CN(CC(=O)Nc1ccc(Cl)cc1)C(=O)c1sccc1-c1ccccc1,-4%,?,nt,21µM*,nt
COc1ccc(-c2cc3c(c4c2ccn4C)C2CCC3C2)cc1OC (stereo not drawn),nt,26µM*,nt,?,nt
